According to PubChem BioAssay AID1117308 (National Center for Advancing Translational Sciences (NCATS), 2015):
Some of the results follow. Activity calls are given as the source filed them. The call rests on the fitted dose curve.

Details: Ebola pseudovirus entry assay, ratio channel

Row | Compound | AC50 | outcome
1 | CC[C@]1(O)C[C@@H]2CN(CCc3c([nH]c4ccccc34)[C@@](C(=O)OC)(c3cc4c(cc3OC)N(C)[C@H]3[C@@](O)(C(=O)OC)[C@H](OC(C)=O)[C@]5(CC)C=CCN6CC[C@]43[C@@H]65)C2)C1 | 0.137 µM (active) | –
2 | CCCC(C(=O)OCCN(CC)CC)(c1ccccc1)c1ccccc1 | 4.85 µM (active) | –
3 | CO[C@H]1C[C@@H]2CC[C@@H](C)[C@@](O)(O2)C(=O)C(=O)N2CCCC[C@@H]2C(=O)O[C@H]([C@@H](C)C[C@@H]2CC[C@H](O)[C@H](OC)C2)CC(=O)[C@H](C)C=C(C)[C@@H](O)[C@@H](OC)C(=O)[C@H](C)C[C@H](C)C=CC=CC=C1C | – | inactive
4 | CN(C(=O)CN(CCO)CC(=O)N(C)C(C)(C)Cc1ccccc1)C(C)(C)Cc1ccccc1 | 6.11 µM (active) | –
5 | COc1ccccc1OCCNCC(O)COc1cccc2[nH]c3ccccc3c12 (centres undefined) | 17.2 µM (active) | –
6 | Clc1ccc(C(Cn2ccnc2)OCc2ccsc2Cl)c(Cl)c1 (centres undefined) | 13.7 µM (active) | –
7 | CO[C@]12CC[C@@]3(C[C@@H]1[C@](C)(O)C(C)(C)C)[C@@H]1Cc4ccc(O)c5c4[C@@]3(CCN1CC1CC1)[C@H]2O5 | 9.87 µM (active) | –
8 | CCCCN(CCCC)CCC(O)c1cc2c(Cl)cc(Cl)cc2c2cc(C(F)(F)F)ccc12 (centres undefined) | 13.7 µM (active) | –
9 | CCN(CC)CCCC(C)Nc1ccnc2cc(Cl)ccc12 (centres undefined) | 15.3 µM (active) | –
